Results on 30 compounds are retold here after PubChem BioAssay (EPA / NIEHS).

Values joined by “and” are separate entries in the source; they are usually repeats but may differ in a detail not shown here. Equal entries are not always repeated. Inconclusive results are not listed. Active and inactive are the calls of the source. The calls were made as follows: active = hit-call score of the fitted dose curve at least 0.9, where 1 is the maximum; inconclusive = response in the unintended direction; inactive = score below 0.9.

For assay [1], the target named is human Serotonin, 5-Hydroxytryptamine Receptor 5A (5HT5A), HTR5A (gene 3361) (UniProt P47898). In words: NVS_GPCR_h5HT5A: NovaScreen (NVS) G Protein-Coupled Receptor Assay for human Serotonin, 5-Hydroxytryptamine Receptor 5A (5HT5A) (AID 2283251). The method, boiled down: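 Membranes from HEK293 cells, radioligand binding read by filtration and scintillation after 1 h. Single-concentration duplicate testing at 25 uM, then concentration-response for actives; positive-direction fitting relative to DMSO.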

The target in assay [2] is guinea pig Opioid, Kappa 1 Receptor (OpiateK), OPRK1 (gene 100135587) (UniProt P41144). In words: NVS_GPCR_gOpiateK: NovaScreen (NVS) G Protein-Coupled Receptor Assay for guinea pig Opioid, Kappa 1 Receptor (OpiateK) (AID 2283252).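 Also: active means reduced radioligand binding relative to DMSO.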 The procedure, abridged:
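Radioligand binding to kappa opioid receptor in guinea pig cerebellar membranes, read by filtration and scintillation at 2 h. Compounds first tested in duplicate at 25 uM, then actives in concentration series; signal loss fitted against DMSO.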

Assay [3] concerns the target human Serotonin, 5-Hydroxytryptamine Receptor 7 (5HT7), HTR7 (gene 3363) (UniProt P34969). Kind of assay: NVS_GPCR_h5HT7: NovaScreen (NVS) G Protein-Coupled Receptor Assay for human Serotonin, 5-Hydroxytryptamine Receptor 7 (5HT7) (AID 2283255).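 Also: hits reduce specific radioligand binding relative to DMSO.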 The procedure, abridged:
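Filter-bound radioactivity counted after 1 h, with loss of specific radioligand binding fitted against DMSO. Membrane protein came from CHO cells expressing human 5HT7. Chemicals were tested first at 25 uM in duplicate, then in concentration series if active.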

Assay [4] has as its system guinea pig Muscarinic, Peripheral (Mperiperal) Receptor, Non-selective Binding, gene 100379235. In words: NVS_GPCR_gMPeripheral_NonSelective: NovaScreen (NVS) G Protein-Coupled Receptor Assay for guinea pig Muscarinic, Peripheral (Mperiperal) Receptor, Non-selective Binding (AID 2283250). The procedure, abridged:
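Screened in duplicate at 25 uM, hits retested in concentration series to 50 uM max, using bladder membrane radioligand displacement from guinea pig. Filtration and scintillation counting 1 h post-dose, fitted relative to DMSO.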

Assay [5] has as its target human Adenosine A1 Receptor (AdoRA1), ADORA1 (gene 134) (UniProt P30542). In words: NVS_GPCR_hAdoRA1: NovaScreen (NVS) G Protein-Coupled Receptor Assay for human Adenosine A1 Receptor (AdoRA1) (AID 2283254). The method, boiled down:
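Radioligand binding was run on human cortical membranes, cell-free, with filter-based scintillation counting 1 h after dosing. The primary screen was duplicate at 25 uM, followed by concentration series. Signal loss versus DMSO was fitted positive-direction.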

Assay [6] has as its target human Serotonin, 5-Hydroxytryptamine Receptor 2A (5HT2A), HTR2A (gene 3356) (UniProt P28223). Kind of assay: NVS_GPCR_h5HT2A: NovaScreen (NVS) G Protein-Coupled Receptor Assay for human Serotonin, 5-Hydroxytryptamine Receptor 2A (5HT2A) (AID 2283249). The procedure, abridged: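 Radioligand displacement on human cortex tissue extract, counted by filtration and scintillation 1.5 h post-dosing. Initial single-concentration screen at 25 uM in duplicate, concentration series in follow-up; DMSO as baseline.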

The target in assay [7] is guinea pig Leukotriene D4 Receptor (LTD4), CYSLTR1 (gene 100135514) (UniProt Q2NNR5). In words: NVS_GPCR_gLTD4: NovaScreen (NVS) G Protein-Coupled Receptor Assay for guinea pig Leukotriene D4 Receptor (LTD4) (AID 2283248). The method, boiled down: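 Guinea pig lung membrane preparation; bound radioligand measured by filter scintillation after 1 h, loss of signal versus DMSO marking displacement. Compounds tested at 25 uM in duplicate, hits retested to max 50 uM.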

Assay [8] deals with guinea pig Leukotriene B4 Receptor (LTB4), gene 100379538. In words: NVS_GPCR_gLTB4: NovaScreen (NVS) G Protein-Coupled Receptor Assay for guinea pig Leukotriene B4 Receptor (LTB4) (AID 2283247). The procedure, abridged: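 Membranes from guinea pig spleen incubated 2 h with radioligand and compound; bound counts measured by filtration and scintillation. Screened first at 25 uM in duplicate, then actives titrated to a 50 uM top concentration relative to DMSO.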

Assay [9] has as its target human Serotonin, 5-Hydroxytryptamine Receptor 6 (5HT6), HTR6 (gene 3362) (UniProt P50406). Kind of assay: NVS_GPCR_h5HT6: NovaScreen (NVS) G Protein-Coupled Receptor Assay for human Serotonin, 5-Hydroxytryptamine Receptor 6 (5HT6) (AID 2283253). The procedure, abridged: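 Filter scintillation counting of radioligand displacement from HEK293-expressed 5HT6, 1 hour post-dose, with loss of signal relative to DMSO. Single 25 uM duplicates first, with concentration series for confirmation.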

Assay [10] relates to bovine Histamine 1 Receptor (H1), gene 281231. In words: NVS_GPCR_bH1: NovaScreen (NVS) G Protein-Coupled Receptor Assay for bovine Histamine 1 Receptor (H1) (AID 2283246). The method, boiled down:
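Hits from a 25 uM duplicate primary screen were retested in concentration series (top 50 uM); binding measured as scintillation-counted displacement of radioligand from bovine cerebellar membranes after 1 h, normalised to DMSO.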

Sequence of human Serotonin, 5-Hydroxytryptamine Receptor 7 (5HT7), HTR7 (gene 3363) (P34969 whole entry, looked up): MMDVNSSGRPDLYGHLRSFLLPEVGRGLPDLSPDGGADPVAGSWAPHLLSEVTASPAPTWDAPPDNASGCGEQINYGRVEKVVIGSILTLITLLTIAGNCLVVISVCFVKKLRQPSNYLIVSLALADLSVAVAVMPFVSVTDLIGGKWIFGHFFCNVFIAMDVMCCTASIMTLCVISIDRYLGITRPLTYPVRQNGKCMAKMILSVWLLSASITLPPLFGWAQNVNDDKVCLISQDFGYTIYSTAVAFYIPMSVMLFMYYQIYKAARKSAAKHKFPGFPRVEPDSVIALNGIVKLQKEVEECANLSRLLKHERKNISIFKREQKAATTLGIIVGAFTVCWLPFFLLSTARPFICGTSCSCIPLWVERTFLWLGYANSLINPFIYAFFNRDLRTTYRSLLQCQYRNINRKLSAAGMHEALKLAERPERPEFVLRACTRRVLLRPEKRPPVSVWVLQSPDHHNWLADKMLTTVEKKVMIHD
Sequence of human Serotonin, 5-Hydroxytryptamine Receptor 5A (5HT5A), HTR5A (gene 3361) (P47898 whole entry, looked up): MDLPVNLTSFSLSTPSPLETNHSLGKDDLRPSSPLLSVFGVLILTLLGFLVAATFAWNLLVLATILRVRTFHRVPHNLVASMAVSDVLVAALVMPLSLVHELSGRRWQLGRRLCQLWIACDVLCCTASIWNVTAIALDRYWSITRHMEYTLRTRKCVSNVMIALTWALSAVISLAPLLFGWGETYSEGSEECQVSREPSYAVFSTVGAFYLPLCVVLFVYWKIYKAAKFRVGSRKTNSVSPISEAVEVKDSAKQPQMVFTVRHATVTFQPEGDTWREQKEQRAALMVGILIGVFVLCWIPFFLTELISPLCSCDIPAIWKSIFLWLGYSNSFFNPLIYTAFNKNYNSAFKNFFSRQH
Sequence of guinea pig Opioid, Kappa 1 Receptor (OpiateK), OPRK1 (gene 100135587) (P41144 whole entry, looked up): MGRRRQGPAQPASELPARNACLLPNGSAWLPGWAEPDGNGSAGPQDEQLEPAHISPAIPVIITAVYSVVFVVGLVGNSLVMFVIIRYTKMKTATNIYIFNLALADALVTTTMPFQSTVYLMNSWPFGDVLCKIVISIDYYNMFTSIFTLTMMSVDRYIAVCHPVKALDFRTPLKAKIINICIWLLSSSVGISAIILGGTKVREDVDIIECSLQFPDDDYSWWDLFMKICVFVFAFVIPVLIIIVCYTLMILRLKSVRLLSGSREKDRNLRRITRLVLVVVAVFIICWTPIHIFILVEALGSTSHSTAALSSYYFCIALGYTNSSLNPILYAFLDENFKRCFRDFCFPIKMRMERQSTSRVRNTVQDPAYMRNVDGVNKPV
Sequence of guinea pig Leukotriene D4 Receptor (LTD4), CYSLTR1 (gene 100135514) (Q2NNR5 whole entry, looked up): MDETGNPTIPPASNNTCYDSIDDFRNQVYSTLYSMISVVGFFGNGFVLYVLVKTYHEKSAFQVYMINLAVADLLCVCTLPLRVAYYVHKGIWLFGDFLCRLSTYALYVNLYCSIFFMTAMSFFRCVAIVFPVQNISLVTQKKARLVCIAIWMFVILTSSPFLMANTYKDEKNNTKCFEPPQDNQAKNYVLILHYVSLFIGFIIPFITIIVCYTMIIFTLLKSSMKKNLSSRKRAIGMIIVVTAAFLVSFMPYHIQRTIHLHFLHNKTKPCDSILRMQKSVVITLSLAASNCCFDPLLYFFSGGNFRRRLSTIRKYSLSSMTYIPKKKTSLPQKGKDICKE
Sequence of human Adenosine A1 Receptor (AdoRA1), ADORA1 (gene 134) (P30542 whole entry, looked up): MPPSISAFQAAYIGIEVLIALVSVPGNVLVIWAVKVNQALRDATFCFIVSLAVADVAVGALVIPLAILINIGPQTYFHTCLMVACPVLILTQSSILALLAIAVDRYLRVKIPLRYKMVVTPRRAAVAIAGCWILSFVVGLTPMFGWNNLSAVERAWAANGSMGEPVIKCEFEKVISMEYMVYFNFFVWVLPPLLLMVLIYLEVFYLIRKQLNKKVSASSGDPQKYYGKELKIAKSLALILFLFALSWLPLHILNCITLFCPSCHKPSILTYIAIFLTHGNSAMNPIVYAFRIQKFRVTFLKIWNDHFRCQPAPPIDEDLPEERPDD
Sequence of human Serotonin, 5-Hydroxytryptamine Receptor 2A (5HT2A), HTR2A (gene 3356) (P28223 whole entry, looked up): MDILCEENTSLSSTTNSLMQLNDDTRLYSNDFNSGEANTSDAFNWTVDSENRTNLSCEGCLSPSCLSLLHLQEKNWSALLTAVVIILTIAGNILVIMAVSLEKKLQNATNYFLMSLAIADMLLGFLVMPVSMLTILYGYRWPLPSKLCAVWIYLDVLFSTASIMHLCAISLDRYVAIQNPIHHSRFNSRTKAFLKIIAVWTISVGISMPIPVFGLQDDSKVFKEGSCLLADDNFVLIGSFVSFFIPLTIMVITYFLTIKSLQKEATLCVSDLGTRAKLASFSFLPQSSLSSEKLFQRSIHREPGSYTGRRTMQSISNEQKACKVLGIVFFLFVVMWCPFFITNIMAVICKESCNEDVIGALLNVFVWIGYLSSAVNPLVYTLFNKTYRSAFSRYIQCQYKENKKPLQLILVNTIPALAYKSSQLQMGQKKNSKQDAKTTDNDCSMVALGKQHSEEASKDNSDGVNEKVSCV
Sequence of human Serotonin, 5-Hydroxytryptamine Receptor 6 (5HT6), HTR6 (gene 3362) (P50406 whole entry, looked up): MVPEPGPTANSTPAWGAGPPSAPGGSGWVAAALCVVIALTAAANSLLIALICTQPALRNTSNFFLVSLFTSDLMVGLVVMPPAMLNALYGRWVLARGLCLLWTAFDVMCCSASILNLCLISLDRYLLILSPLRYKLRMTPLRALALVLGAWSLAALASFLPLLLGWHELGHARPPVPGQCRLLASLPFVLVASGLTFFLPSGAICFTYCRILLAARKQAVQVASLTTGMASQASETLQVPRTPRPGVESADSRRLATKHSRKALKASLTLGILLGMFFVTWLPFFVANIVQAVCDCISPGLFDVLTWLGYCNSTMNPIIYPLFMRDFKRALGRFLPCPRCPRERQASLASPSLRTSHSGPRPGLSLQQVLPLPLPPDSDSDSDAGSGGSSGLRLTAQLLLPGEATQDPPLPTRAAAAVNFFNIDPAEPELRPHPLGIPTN

What is called AC50 is the concentration at which the activity in the assay is half-maximal. Take `CC1COC(Cn2cncn2)(c2ccc(Oc3ccc(Cl)cc3)cc2Cl)O1` (stereo unspecified): the AC50 in assay [1] is 6.37 µM (active). Further, the compound was classed as inactive in assay [2] and in assay [3].

Consider `CCCCNC(=O)OCC#CI`, for which the compound was classed as inactive in assay [4]. The AC50 in [2] was 37.9 µM (active) and 40.9 µM (active); in assay [5] it was 9.47 µM (active) and 15.2 µM (active). In the case of `Fc1ccc(Oc2ccnc3cc(Cl)cc(Cl)c23)cc1`, the outcome in assay [6] and in assay [1] was inactive. With `CCOc1cc(Oc2ccc(C(F)(F)F)cc2Cl)ccc1[N+](=O)[O-]`, the compound was called inactive in assay [7] and in assay [1]. As to `COc1nc(C)nc(NC(=O)NS(=O)(=O)c2ccccc2CCC(F)(F)F)n1`, the call in [1] was inactive.

`CCCC1COC(Cn2cncn2)(c2ccc(Cl)cc2Cl)O1` (stereo unspecified): the half-maximal activity concentration (AC50) in assay [2] was 16.6 µM (active).

In the case of `C#CCOS(=O)OC1CCCCC1Oc1ccc(C(C)(C)C)cc1` (stereo unspecified), in assay [7], the call was inactive. Besides, the values for the AC50 in [1] and in assay [3] were 35 µM (active) and 25 µM (active), respectively.

Turning to `CS/C(C)=N/OC(=O)N(C)SN(C)C(=O)O/N=C(\C)SC`, the AC50 in assay [2] is 25 µM (active).

Take `CCCCNC(=O)n1c(NC(=O)OC)nc2ccccc21`: the compound was called inactive in assay [8] and in [5]. For `CCOC(=O)CC(SP(=S)(OC)OC)C(=O)OCC` (stereo unspecified), the AC50 in assay [2] was 15.2 µM (active); in [5], 4.74 µM (active).

For `CN(C)C(=S)SSC(=S)N(C)C`, the call in assay [2] was inactive. In addition, the AC50 in [9] was 5.18 µM (active); in [3], 6.92 µM (active). `Oc1ccccc1-c1ccccc1`: in [3], the compound was classed as inactive. For `OC(c1ccc(Cl)cc1)(c1cncnc1)c1ccccc1Cl` (stereo unspecified), the compound was classed as inactive in assay [1]. The AC50 in assay [2] was 9.41 µM (active); in assay [9], 8.03 µM (active); in assay [5], 4.96 µM (active). As to `CNC(=S)S`, the compound was classed as inactive in assay [10]. As for `COc1ccc(C(c2ccc(OC)cc2)C(Cl)(Cl)Cl)cc1`, the compound was called inactive in assay [1]. In addition, in assay [5], the AC50 is 6.77 µM (active). As for `CCCCC(CC)COC(=O)c1ccccc1C(=O)OCC(CC)CCCC` (stereo unspecified), the compound was called inactive in assay [5]. As for `CO/C=C(/C(=O)OC)c1ccccc1Oc1cc(Oc2ccccc2C#N)ncn1`, in assay [4], the outcome was inactive. Also, the AC50 is 12.3 µM (active) [middle of 4 runs] in [2], 6.85 µM (active) [middle of 4 runs] in assay [5] and 5.24 µM (active) in [3].

`Cc1cc(Cl)ccc1OCC(=O)O`: in assay [1], the call was inactive.

Consider `CCCN(CCC)c1c([N+](=O)[O-])cc(S(N)(=O)=O)cc1[N+](=O)[O-]`, for which the compound was called inactive in assay [1]. For the same compound, the AC50 in assay [5] is 6.48 µM (active). For the compound `N#CC(CCc1ccc(Cl)cc1)(Cn1cncn1)c1ccccc1` (stereo unspecified), the call in [8] was inactive. For the compound `O=C(Nc1ccccc1)Nc1ccnc(Cl)c1`, the AC50 in assay [1] is 7.13 µM (active); in [3], 14.1 µM (active).

Consider `COC(=O)N(OC)c1ccccc1COc1ccn(-c2ccc(Cl)cc2)n1`, for which the AC50 in assay [5] is 5.54 µM (active); in assay [3], 0.944 µM (active). Turning to `CCON=C(CC)C1=C(O)CC(c2c(C)cc(C)cc2C)CC1=O` (stereo unspecified), the half-maximal activity concentration (AC50) in [7] is 4.89 µM (active). In [1], the result was inactive. As for `COc1nc(NC(C)C)nc(NC(C)C)n1`, the concentration at half-maximal activity (AC50) in assay [5] was 8.99 µM (active).

For the compound `C=CCC1=C(C)C(OC(=O)C2C(C=C(C)C)C2(C)C)CC1=O` (stereo unspecified), in assay [7], the call was inactive. For `CCNc1nc(Cl)nc(NCC)n1`, the compound was classed as inactive in assay [6].

`CC(C)Oc1cc(-n2nc(C(C)(C)C)oc2=O)c(Cl)cc1Cl`: in assay [10], the result was inactive. For the compound `CON(C)C(=O)Nc1ccc(Cl)c(Cl)c1`, the concentration at half-maximal activity (AC50) in assay [1] is 7.75 µM (active).

On to `Cc1ccc(-c2c(Cl)nc(C#N)n2S(=O)(=O)N(C)C)cc1`, for which, in [8], the AC50 is 1.93 µM (active). For the same compound, in assay [7], the compound was called inactive. With `CCNc1nc(Cl)nc(NC(C)C)n1`, the result in assay [10] and in assay [1] was inactive. Also, the AC50 in [5] was 5.9 µM (active).
